The target of test [1] is Lysosomal acid glucosylceramidase (Homo sapiens) (UniProt P04062). Briefly: Glucocerebrosidase-p2 (AID 348; in the data active means potency below about 10 µM; further: potency means the concentration at half of the fitted maximal effect). The conditions noted are these: purified GBA, blue fluorogenic substrate, 40 min. The procedure, abridged: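 Normal human glucocerebrosidase (0.2 nM) with blue fluorogenic substrate (80 uM final) in citrate/phosphate pH 5.9 with 10mM sodium taurocholate, 0.01% tween-20; 40 min RT, NaOH/glycine stop; fluorescence Ex 365/Em 440; AC50 from a titration from 0.6 nM upwards.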

Test [2] is described as follows: AP1 Signaling Pathway (AID 357; active means well fitted curve in either direction with a large enough effect, not every such curve was filed as active;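 further: ME-180 reporter cells stimulated with EGF at its EC50 level; on the % scale 0 is the no-effect control and ±100 the full control effect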). The conditions noted are these: ME-180 AP-1-bla reporter, EGF-induced, beta-lactamase ratio, 5 h; at 7.69 µM (top of the series) unless noted. The procedure, abridged:
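Beta-lactamase reporter under AP-1 response element, ME-180 background. Stimulus: EC50 EGF. Compound exposure 5 h, 37 °C. Detection: CCF4, 2.5 h RT, 460/530 nm. Values: AC50 from titration.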

In test [3] the target is Cytochrome P450 1A2 (Homo sapiens) (UniProt P05177). The test is described as follows: p450-cyp1a2 (AID 410; calls by dose curve; further: potency means the concentration at half of the fitted maximal effect). The procedure, abridged:
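20nM CYP1A2, 100uM Luciferin-ME (=Km), 100mM KPO4; cpd 10 min RT; +NADPH regen, 60 min RT; stop/detect 20 min; luminescence. Normalized to furafylline 57 uM = full inhibition.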

Test [4] can be described thus: NFAT Signaling Pathway (AID 444; active means well fitted curve in either direction with a large enough effect, not every such curve was filed as active;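 further: carbachol stimulus at about its EC50 of 1 µM final; on the % scale 0 is the no-effect control and ±100 the full control effect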). As to conditions: Jurkat NFAT-bla M1, carbachol, beta-lactamase ratio, 5 h; at 7.69 µM (top of the series) unless noted. The method in brief:
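Read-out: CCF4 FRET ratio (460 nm/530 nm) after 1 h RT dye loading, used for %activity and AC50 from titration series. Cells: Jurkat NFAT-β-lactamase/M1 line, treated with compound plus 1 uM carbachol for 5 h, 37 °C.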

Test [5] in a line: Stat Signaling Pathway (AID 446; active means well fitted curve in either direction with a large enough effect, not every such curve was filed as active;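 further: ME-180 cervical cancer cells given 40 pM IL-6 alongside compound; SIE-controlled beta-lactamase reporter measured as 460/530 nm FRET emission ratio; on the % scale 0 is the no-effect control and ±100 the full control effect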). The conditions noted are these: ME-180 SIE beta-lactamase reporter, IL-6 stimulated, 5 h; at 7.69 µM (top of the series) unless noted. The method in brief: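 Emission at 460 and 530 nm (excitation 405 nm) reports SIE-controlled beta-lactamase in ME-180 cells. Cells received compound with 40 pM IL-6 for 5 hrs at 37 C; data scaled between 300 pM IL-6 and 125 nM JAK-inhibitor controls.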

Test [6] addresses Glucocorticoid receptor (Homo sapiens) (UniProt P04150). Briefly: GR-GFP Redistribution (AID 450;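 active means compounds whose dose series gives a full or clear partial fitted curve of increased nuclear translocation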; further: potency means the concentration at half of the fitted maximal effect). The conditions noted are these: U2OS GR-GFP nuclear translocation, laser cytometry, 2 h.
Test [7] has the same target. The test is described as follows: GR-EFC Redistribution (AID 451; calls by dose curve; further: potency means the concentration at half of the fitted maximal effect). The conditions noted are these: CHO-K1 GR-EFC translocation, beta-gal luminescence, 2 h. The procedure, abridged: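 Translocation of GR-ED fusion to nuclear EA restores b-gal, read by luminescence after 1 h room-temperature detection. Engineered CHO-K1 biosensor cells, 1,000/well, exposed 2 h at 37 C to titrations up to 46 uM final.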

The target of test [8] is Mitogen-activated protein kinase 10 (Mus musculus) (UniProt Q61831). Briefly: JNK3 AlphaScreen Assay (AID 530; active means well fitted curve in either direction with a large enough effect, not every such curve was filed as active;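 further: kinase came from lysate of stimulated human HepG2 cells; signal reports phosphorylation of biotinylated GST-cJun 1-79 at Ser73 with 10 µM ATP; on the % scale 0 is the no-effect control and ±100 the full control effect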). The procedure, abridged: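 Kinase buffer: 20 mM Tris-HCl pH 7.6, 10 mM MgCl2, 1 mM DTT, 0.1 mM Na3VO4, 0.01% Tween-20; ATP 10 uM. Substrate biotin-GST-cJun(1-79), enzyme from activated HepG2 lysates. Detection by Ser73 phospho-antibody AlphaScreen.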
In general terms: Alpha assays give light when donor and acceptor beads are brought close together.

Test [9] concerns the target 3',5'-cyclic-AMP phosphodiesterase 4B (Homo sapiens) (UniProt Q07343). The test is described as follows: qHTS Assay for Inhibitors of PDE-IV (AID 607; active means well fitted activation curve with a large enough effect in the main read-out, with a control signal flat, not every such curve was filed as active; further: % of control where 0% means no effect). The method in brief: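 The readout is membrane depolarisation from a cAMP-sensing CNG channel, detected with a potential dye at ex 535/em 590. Cells were HEK293-derived (endogenous PDE-IV) at 1000 cells/well, titrated up to 22.9 uM final.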

In test [10] the target is Cytochrome P450 3A4 (Homo sapiens) (UniProt P08684). The test is described as follows: qHTS Assay for Inhibitors and Substrates of Cytochrome P450 3A4 (AID 884). Further: potency means the concentration at half of the fitted maximal effect; nearly all actives have a fitted effect of over 50% in size. The procedure, abridged:
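Luminescent readout of luciferin produced by CYP3A4 (20 nM) dealkylation of Luciferin-PPXE, 25 uM (its KM). NADPH-driven reaction ran 60 min at RT after 10 min compound preincubation; data scaled to 57 uM ketoconazole as 100% inhibition.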

For test [11] the target is unchanged. Briefly: qHTS Assay for Activators of Cytochrome P450 3A4 (AID 885). Further: nearly all actives have a fitted effect of over 65% in size. The method in brief:
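Activators are scored by enhanced luminescence from CYP3A4 conversion of luciferin-PPXE (25uM, equal to KM) to luciferin, after 60 min at RT with an NADPH-regenerating system.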
On the technique in general: Quantitative high-throughput screening tests each substance at several concentrations.

Test [12] addresses Cytochrome P450 2C19 (Homo sapiens) (UniProt P33261). Briefly: qHTS Assay for Inhibitors and Substrates of Cytochrome P450 2C19 (AID 899). Further: potency means the concentration at half of the fitted maximal effect; nearly all actives have a fitted effect of over 60% in size. The procedure, abridged: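 Luminescence readout of luciferin formed from 10uM Luciferin-H EGE (KM level) by 5 nM CYP2C19 in 50mM KPO4. 60 min NADPH-driven reaction at 37C after 10 min compound preincubation; data scaled to 57uM ketoconazole inhibition.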

A short description of test [13]: Confirmation and Secondary Assay for Modulators of Hemoglobin Beta Chain Splicing at IVS2 654 locus (AID 910).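 Further: HeLa cells stably carrying EGFP split by mutant beta-globin IVS2-654 intron; per-well total GFP intensity by laser scanning cytometry after 2-day treatment; % of control where 0% means no effect.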 The procedure, abridged:
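Readout: per-well total peak green fluorescence (488 nm ex, 500–520 nm em) from objects 5–250 µm, reflecting correct splicing of an EGFP-654 reporter. Compounds were applied for 2 days at 37 °C to overnight-plated HeLa EGFP-654 cells; controls were DMSO and 500 nM IVS2-654 PNA.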

Test [14] in a line: Confirmation and Secondary Assay for Modulators of Hemoglobin Beta Chain Splicing at IVS2 705 locus (AID 930).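 Further: HeLa cells stably expressing the EGFP-705 splicing reporter; GFP fluorescence per well restored by corrected splicing of the IVS2-705 intron in EGFP; % of control where 0% means no effect.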 The procedure, abridged:
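Per-well GFP, captured at 1 x 8 µm resolution with 488 nm excitation, served as the read-out for HeLa EGFP-705 cells incubated 2 days with test compound versus DMSO.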

Test [15] is described as follows: qHTS Assay for Lipid Storage Modulators (AID 1519; calls by dose curve). The conditions noted are these: Drosophila S3 cells, BODIPY lipid droplet/cell ratio, laser cytometry, cells loaded with oleic acid; for activity change, negative = inhibition: at 57.5 µM (top of the series). The method in brief: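 Cells seeded at 5,000 per well were treated with compounds over a concentration series and loaded with oleic acid (400 uM, as added). Lipid droplet fluorescence (488 nm excitation, 500-530 nm channel) was read by laser-scanning cytometry and normalized to 20 uM Triacsin C.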

Test [16] deals with Ubiquitin carboxyl-terminal hydrolase 1 (Homo sapiens) (UniProt O94782). The test is described as follows: Inhibitors of USP1/UAF1: Pilot qHTS (AID 504865).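 Further: rhodamine fluorescence freed from ubiquitin-rhodamine substrate followed over time; top concentration of the series differs between compounds; on the % scale 0 is the no-effect control and ±100 the full control effect; nearly all actives have a fitted effect of over 35% in size.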 The procedure, abridged: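 Deubiquitinase activity followed as kinetic rhodamine fluorescence release from 150 nM Ub-Rho. 1 nM USP1/UAF1 with compound, after 15 min room-temperature preincubation, in HEPES pH 7.8 buffer containing TCEP, EDTA, BSA and Tween-20.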

The nature of test [17]: Primary qHTS for small molecule stabilizers of the endoplasmic reticulum resident proteome: Secreted ER Calcium Modulated Protein (SERCaMP) assay (AID 1508630). Further: on the % scale 0 is the no-effect control and ±100 the full control effect. The procedure, abridged:
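The SH-SY5Y reporter protocol was run at 3 concentrations up to 38.3 uM (primary) or 11 concentrations (follow-up): 16 h compound, 100 nM thapsigargin for 4 h, then extracellular luciferase luminescence.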

Test [18] can be described thus: qHTS Assay for Identification of Small Molecule Agonists for Hypoxia Response Element Signaling Pathway (AID 914; active means well fitted activation curve with a large enough effect in the signal ratio, with a control signal flat, not every such curve was filed as active; the % refers to the signal ratio; further: % of control where 0% means no effect). The conditions noted are these: ME-180 (cervical carcinoma) HRE-bla reporter, beta-lactamase ratio, CoCl2, 17 h; activation: stronger effect = higher value. The method in brief: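 In Opti-MEM containing 0.5% dialyzed FBS and 10 mM HEPES, ME-180 HRE-bla cells received a compound titration and EC50 CoCl2. They were incubated 17 hours, then CCF4-loaded 2.5 hours at room temperature before ratio reading.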

Test [19] has as its target Dual specificity protein kinase CLK4 (Homo sapiens) (UniProt Q9HAZ1). The test is described as follows: qHTS Assay for Inhibitors of CDC-like Kinase 4 (ADP-FP Assay) (AID 1795).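 Further: recombinant human CLK4 phosphorylating RS repeat peptide at 1 µM ATP; on the % scale 0 is the no-effect control and ±100 the full control effect; nearly all actives have a fitted effect of over 60% in size.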 The method in brief: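 Kinase activity was measured as ADP production using Transcreener orange tracer (4 nM) and ADP antibody (1 ug/mL) fluorescence polarization, with ADP calculated from a calibration curve. The 1 h reaction contained 6.25 nM Clk4, 1 uM ATP and 100 uM RS peptide at pH 7.5 with Mg2+.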

Where [20] appears, read: measured here: cell count channel max response.
[21] abbreviates: measured here: lipid channel max response.

Inconclusive results are not listed. Calls of active or inactive are those of the source. Unless noted, the call rests on the fitted dose curve; in most records, active means well fitted curve in the direction sought with a large enough effect; inconclusive means small, poorly fitted or top-dose-only effect, or another doubt; inactive means no such curve, though single readings can be large; an effect the other way counts as inactive or inconclusive.

Sequence of Ubiquitin carboxyl-terminal hydrolase 1 (Homo sapiens) (O94782 whole entry, looked up): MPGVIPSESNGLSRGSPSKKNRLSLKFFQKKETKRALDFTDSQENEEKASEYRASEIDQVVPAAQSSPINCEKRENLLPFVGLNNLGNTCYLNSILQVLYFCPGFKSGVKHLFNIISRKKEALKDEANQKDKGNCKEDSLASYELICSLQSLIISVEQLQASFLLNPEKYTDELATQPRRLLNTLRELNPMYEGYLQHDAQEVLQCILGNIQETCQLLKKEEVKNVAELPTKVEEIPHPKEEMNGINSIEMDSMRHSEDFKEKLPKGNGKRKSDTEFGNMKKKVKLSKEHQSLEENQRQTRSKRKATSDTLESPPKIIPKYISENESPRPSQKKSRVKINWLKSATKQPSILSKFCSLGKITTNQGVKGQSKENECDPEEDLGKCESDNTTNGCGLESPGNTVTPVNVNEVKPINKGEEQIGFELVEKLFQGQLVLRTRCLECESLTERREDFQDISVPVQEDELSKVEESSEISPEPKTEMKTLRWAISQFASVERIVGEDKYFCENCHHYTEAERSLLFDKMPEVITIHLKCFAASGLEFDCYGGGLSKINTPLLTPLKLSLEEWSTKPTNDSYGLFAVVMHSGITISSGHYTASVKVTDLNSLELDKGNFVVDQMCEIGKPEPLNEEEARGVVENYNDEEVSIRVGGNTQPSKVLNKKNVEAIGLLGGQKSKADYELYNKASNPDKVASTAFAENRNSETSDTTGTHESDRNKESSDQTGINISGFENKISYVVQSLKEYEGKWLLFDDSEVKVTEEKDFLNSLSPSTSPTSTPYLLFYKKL
Sequence of Cytochrome P450 1A2 (Homo sapiens) (P05177 whole entry, looked up): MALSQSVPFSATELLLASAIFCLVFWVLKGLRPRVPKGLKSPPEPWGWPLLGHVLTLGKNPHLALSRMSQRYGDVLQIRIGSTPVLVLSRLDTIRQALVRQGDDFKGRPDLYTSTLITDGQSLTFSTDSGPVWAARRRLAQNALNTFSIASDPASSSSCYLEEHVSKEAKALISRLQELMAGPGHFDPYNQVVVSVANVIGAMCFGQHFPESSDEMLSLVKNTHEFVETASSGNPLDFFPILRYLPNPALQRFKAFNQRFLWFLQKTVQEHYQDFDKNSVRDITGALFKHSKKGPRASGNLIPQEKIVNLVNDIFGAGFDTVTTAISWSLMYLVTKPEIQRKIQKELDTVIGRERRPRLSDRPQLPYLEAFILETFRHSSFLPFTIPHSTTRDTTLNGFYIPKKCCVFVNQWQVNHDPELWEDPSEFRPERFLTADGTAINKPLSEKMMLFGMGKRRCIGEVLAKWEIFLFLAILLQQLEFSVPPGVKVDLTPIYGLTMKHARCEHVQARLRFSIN
Sequence of Lysosomal acid glucosylceramidase (Homo sapiens) (P04062 whole entry, looked up): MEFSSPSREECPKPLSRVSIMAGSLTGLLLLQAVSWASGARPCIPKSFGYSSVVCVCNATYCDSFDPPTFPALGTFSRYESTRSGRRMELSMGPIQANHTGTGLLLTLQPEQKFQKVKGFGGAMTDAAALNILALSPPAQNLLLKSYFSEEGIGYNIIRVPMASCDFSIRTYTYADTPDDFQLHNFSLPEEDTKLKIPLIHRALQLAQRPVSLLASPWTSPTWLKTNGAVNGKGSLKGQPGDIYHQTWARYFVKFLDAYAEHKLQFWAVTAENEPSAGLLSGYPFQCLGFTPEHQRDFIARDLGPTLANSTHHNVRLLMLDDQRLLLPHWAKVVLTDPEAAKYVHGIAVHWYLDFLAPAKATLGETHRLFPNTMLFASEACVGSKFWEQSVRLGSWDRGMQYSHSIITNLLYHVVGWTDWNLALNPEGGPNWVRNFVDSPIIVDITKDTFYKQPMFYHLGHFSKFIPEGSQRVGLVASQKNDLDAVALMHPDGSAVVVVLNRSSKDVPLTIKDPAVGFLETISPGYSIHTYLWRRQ
Sequence of Cytochrome P450 3A4 (Homo sapiens) (P08684 whole entry, looked up): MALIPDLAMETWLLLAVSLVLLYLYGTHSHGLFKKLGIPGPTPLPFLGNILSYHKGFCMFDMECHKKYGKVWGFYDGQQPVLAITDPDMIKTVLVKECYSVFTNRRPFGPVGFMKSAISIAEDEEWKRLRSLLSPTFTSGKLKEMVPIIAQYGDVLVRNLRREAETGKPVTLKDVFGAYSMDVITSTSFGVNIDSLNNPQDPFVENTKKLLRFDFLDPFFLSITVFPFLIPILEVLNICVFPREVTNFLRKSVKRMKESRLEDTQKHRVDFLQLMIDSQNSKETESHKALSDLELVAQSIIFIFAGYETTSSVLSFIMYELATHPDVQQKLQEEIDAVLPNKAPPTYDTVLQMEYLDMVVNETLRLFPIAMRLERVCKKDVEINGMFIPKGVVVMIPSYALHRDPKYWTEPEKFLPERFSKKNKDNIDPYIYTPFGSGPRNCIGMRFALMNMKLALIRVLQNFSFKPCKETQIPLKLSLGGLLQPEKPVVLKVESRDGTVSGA
Sequence of Glucocorticoid receptor (Homo sapiens) (P04150 whole entry, looked up, the tested form may be a part): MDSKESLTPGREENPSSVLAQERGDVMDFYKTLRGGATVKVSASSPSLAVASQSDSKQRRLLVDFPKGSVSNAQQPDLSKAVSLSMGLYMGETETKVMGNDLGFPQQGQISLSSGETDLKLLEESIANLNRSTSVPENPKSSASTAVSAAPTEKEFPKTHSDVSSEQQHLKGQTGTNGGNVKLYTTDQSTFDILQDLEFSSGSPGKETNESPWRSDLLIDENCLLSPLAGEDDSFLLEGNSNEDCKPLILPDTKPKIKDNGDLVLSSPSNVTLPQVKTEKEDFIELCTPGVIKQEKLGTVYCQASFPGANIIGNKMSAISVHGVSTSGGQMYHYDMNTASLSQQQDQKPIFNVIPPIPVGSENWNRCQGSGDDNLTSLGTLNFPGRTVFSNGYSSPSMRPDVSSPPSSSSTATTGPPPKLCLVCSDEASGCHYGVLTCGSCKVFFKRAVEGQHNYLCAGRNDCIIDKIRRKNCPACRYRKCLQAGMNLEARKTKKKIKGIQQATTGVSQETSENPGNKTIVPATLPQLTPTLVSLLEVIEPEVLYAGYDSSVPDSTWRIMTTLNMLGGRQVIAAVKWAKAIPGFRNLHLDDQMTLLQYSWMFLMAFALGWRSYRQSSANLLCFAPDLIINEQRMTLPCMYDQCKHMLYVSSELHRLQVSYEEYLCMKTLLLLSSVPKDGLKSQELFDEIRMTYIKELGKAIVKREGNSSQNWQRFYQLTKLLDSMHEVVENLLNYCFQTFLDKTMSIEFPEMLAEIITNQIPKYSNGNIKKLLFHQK
Sequence of 3',5'-cyclic-AMP phosphodiesterase 4B (Homo sapiens) (Q07343 whole entry, looked up): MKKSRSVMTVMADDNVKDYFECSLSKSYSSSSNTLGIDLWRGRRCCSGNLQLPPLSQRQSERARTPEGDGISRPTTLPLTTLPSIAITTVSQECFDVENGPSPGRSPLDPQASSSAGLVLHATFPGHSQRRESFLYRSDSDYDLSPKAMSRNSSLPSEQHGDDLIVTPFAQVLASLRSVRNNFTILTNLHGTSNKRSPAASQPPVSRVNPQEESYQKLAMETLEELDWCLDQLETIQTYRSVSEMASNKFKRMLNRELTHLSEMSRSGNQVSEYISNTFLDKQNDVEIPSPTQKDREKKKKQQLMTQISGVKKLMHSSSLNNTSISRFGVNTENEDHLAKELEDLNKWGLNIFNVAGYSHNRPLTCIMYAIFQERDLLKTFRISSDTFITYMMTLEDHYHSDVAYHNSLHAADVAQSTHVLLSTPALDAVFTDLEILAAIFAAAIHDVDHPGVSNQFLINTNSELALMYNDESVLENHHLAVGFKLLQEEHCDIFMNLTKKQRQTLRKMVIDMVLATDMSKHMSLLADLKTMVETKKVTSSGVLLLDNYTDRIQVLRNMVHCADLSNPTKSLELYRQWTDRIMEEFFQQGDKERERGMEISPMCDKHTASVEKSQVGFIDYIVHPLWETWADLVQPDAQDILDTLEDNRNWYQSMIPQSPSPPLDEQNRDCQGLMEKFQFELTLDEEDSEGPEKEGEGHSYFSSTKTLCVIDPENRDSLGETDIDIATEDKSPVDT
Sequence of Dual specificity protein kinase CLK4 (Homo sapiens) (Q9HAZ1 whole entry, looked up): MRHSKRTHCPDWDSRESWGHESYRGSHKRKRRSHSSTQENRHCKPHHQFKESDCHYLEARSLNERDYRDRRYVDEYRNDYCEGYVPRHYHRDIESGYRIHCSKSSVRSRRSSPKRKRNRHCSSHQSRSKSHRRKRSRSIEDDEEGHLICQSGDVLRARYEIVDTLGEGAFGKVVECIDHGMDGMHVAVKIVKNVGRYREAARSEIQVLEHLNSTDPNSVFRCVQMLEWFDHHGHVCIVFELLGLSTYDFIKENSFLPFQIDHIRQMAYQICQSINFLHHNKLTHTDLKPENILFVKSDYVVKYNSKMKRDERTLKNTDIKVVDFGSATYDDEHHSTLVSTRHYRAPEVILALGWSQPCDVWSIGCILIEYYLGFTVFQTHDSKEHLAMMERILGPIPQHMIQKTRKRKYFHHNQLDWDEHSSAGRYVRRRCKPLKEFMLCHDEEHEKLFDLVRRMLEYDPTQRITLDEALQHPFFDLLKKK
Sequence of Cytochrome P450 2C19 (Homo sapiens) (P33261 whole entry, looked up): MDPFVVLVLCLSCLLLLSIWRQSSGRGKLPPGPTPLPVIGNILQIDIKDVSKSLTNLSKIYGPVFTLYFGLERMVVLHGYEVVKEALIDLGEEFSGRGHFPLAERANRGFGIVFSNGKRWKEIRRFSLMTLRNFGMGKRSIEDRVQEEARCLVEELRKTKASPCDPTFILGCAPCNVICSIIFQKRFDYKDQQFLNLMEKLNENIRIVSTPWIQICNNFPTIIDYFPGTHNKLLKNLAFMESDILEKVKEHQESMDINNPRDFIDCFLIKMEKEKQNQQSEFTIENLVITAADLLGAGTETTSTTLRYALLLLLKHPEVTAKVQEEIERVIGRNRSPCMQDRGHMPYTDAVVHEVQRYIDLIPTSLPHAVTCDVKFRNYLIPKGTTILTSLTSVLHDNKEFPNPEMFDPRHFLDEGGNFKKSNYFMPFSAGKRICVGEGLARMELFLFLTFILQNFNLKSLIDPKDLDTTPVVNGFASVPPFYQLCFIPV

For the molecule `COc1cccc(-c2cncnc2-n2ccnc2)c1`, the Potency in test [1] was > 11.4 µM (inactive); in test [3] it was 0.1 µM (active); in test [6], > 46 µM (inactive); in test [7], > 46 µM (inactive); in [10], 0.316 µM (active); in [12] it was 0.631 µM (active). Also, the activity change, negative = inhibition was 3.37% (inactive) in [2], -0.356% (inactive) in test [4] and 7.42% (inactive) in [15]. Further, the activity, negative = inhibition in test [5] was -1.78% (inactive). Besides, the outcome in test [8], in test [13] and in [14] was inactive. Moreover, the Potency result in test [9], in test [11], in test [16] and in test [17] was “inactive” throughout. For the same molecule, the max response was -2.24% in test [15] (setting [20]) and 4.82% in [15] (setting [21]).

Regarding `COCCn1c(=O)c(-c2cccc(C#N)c2)nc2cnc(OC)nc21`, the Potency in test [1] was > 11.4 µM (inactive); in [6] it was > 9.22 µM (inactive); in test [7], > 46 µM (inactive). Also, the activity change, negative = inhibition was -22.4% (inactive) in test [2], 4.96% (inactive) in [4] and 4.12% (inactive) in [15]. Besides, the activity, negative = inhibition in test [5] was -9.77% (inactive). Besides, the call in [8] was inactive. Also, the Potency entry in [9], in test [19], in test [16] and in test [17] was “inactive” in each case. Besides, the activation in test [18] was -7.08% (inactive). The max response in test [15] (setting [20]) amounted to 19.6%; in test [15] (setting [21]) it was 22%.

With `N#Cc1cccc(-c2cc(NCc3ccccc3)ncn2)c1`, the Potency in [1] was > 11.4 µM (inactive); in test [3] it was 1 µM (active); in [6], > 46 µM (inactive); in test [7], > 46 µM (inactive). Further, the activity change, negative = inhibition in test [2] was -7.27% (inactive); in test [4] it was 17.5% (inactive); in test [15] it was 6.18% (inactive). Also, the activity, negative = inhibition in test [5] was 4.28% (inactive). Moreover, the result in test [8] was inactive. Further, the max response in test [15] (setting [20]) turned out to be 26.4%; in test [15] (setting [21]), 32.1%. Moreover, the Potency entry in test [16] and in test [17] was “inactive” each time.

`c1cncc(-c2cncnc2-n2ccnc2)c1`: the Potency in test [1] is > 11.4 µM (inactive); in test [3], 20 µM (active); in test [6] it was > 46 µM (inactive); in [7] it was > 46 µM (inactive); in test [10], 7.94 µM (active). Also, the activity change, negative = inhibition in test [2] was 7.52% (inactive); in test [4] it was -6.63% (inactive); in test [15] it was 7.84% (inactive). Also, the activity, negative = inhibition in test [5] was 0.845% (inactive). Further, the result in test [8], in test [13] and in test [14] was inactive. Moreover, the Potency result in [9], in test [11], in test [16] and in [17] was “inactive” each time. The results for the max response in test [15] (setting [20]) and in [15] (setting [21]) were 7.56% and 17.5%, respectively.

For `Cc1noc(C)c1-c1nccc(NCc2cccnc2)n1`, the Potency in test [1] was > 11.4 µM (inactive); in test [3] it was 0.158 µM (active); in test [6], > 46 µM (inactive); in [7], > 46 µM (inactive); in [10], 3.98 µM (active). Besides, the activity change, negative = inhibition is 7.38% (inactive) in test [2], -9.01% (inactive) in [4] and 4.68% (inactive) in test [15]. Besides, in test [5], the activity, negative = inhibition is 10.1% (inactive). Further, the result in [8], in test [13] and in test [14] was inactive. The Potency entry in test [9], in test [11], in [16] and in [17] was “inactive” throughout. Further, the results for the max response in test [15] (setting [20]) and in test [15] (setting [21]) were 14.6% and 21.8%, respectively.

As to `CNc1ccnc(-c2ccccc2C(F)(F)F)n1`, the Potency in test [1] is > 11.4 µM (inactive); in test [3], 12.6 µM (active); in [6], > 46 µM (inactive); in test [7], > 46 µM (inactive). Further, the activity change, negative = inhibition in [2] is 1.92% (inactive); in [4] it was 5.43% (inactive); in test [15] it was 4.06% (inactive). Besides, the activity, negative = inhibition in test [5] was -22.6% (inactive). Moreover, the molecule was called inactive in [8], in test [13] and in test [14]. The Potency result in test [9], in [11], in test [16] and in [17] was “inactive” each time. Moreover, the max response in test [15] (setting [20]) came to 2.06%; in test [15] (setting [21]) it was 6.45%.

Values taken from PubChem BioAssay (NCATS).
